# KDM5B inhibitor: blocks human KDM5B histone demethylase activity. KDM5B demethylase, FDH-coupled NADH fluorescence (FDH is formaldehyde dehydrogenase). Q9UGL1. Potency, µM (highest dose often 57.7 µM), most hits filed as inhibitors. 220,000 compounds, 2.6% hits; active means well fitted inhibition curve with a large enough effect; further: 0% is about no effect; nearly all actives have a fitted effect of over 70% in size
#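 Inhibition is measured as reduced NADH fluorescence generation from FDH coupling to formaldehyde release. Truncated KDM5BΔAP at 200 nM final acts on H3K4me3 peptide (12.5 µM in substrate mix) in pH 7.5 HEPES buffer with Tween-20, 30 min, room temperature.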
# * = called active by the depositor; i = inactive. Many of the other results were omitted from the sample, so hits are more common in it than they were. Potency means the concentration at half of the fitted maximal effect.
SMILES,KDM5B inhibitor
Cc1nn2c(c1-c1ccccc1Oc1ccccc1)N(CC1CC1)CCC2,32µM*
COc1cccc(NC(=O)CSc2nc3ccccc3nc2Cc2ccccc2OC)c1,i
COc1cc2c(-c3cc4ccccc4o3)cc(=O)oc2cc1C,i
Cc1ccc(N2CC(c3noc(-c4cc(F)cc(F)c4)n3)CC2=O)cc1 (centres undefined),i
CN(Cc1ccc(-c2ccccc2)cc1)Cc1ccccc1Cl,i
Cc1c(CC(=O)NCCc2cccc(F)c2)c(=O)oc2cc(O)ccc12,i
CCOC(=O)c1ccc(NC(=O)c2sc3nc(-c4ccc(F)cc4)cn3c2C)cc1,i
Cc1nc(-c2c3n(c(=O)n(CC(=O)NCc4ccccc4)c2=O)CCCC3)no1,i
COc1cccc(/C=N/NC(=O)c2cnccn2)c1OC,i
O=[S+]([O-])(c1cccc(C(F)(F)F)c1)N1CC(Oc2ccc(F)cc2F)C1,i
Cc1ccc(N(Cc2ccco2)C(=O)CCc2ncc(-c3c(F)cccc3F)o2)cc1,i
O=C(NC1CCOCC1)c1ccc2c(c1)C1(CCN(CC3CC3)C1)CN2Cc1ccccc1 (centres undefined),28µM*
COCCN1CCCCCC(O)c2cc(C(=O)N3CCN(c4cccc(OC)c4)CC3)ccc21 (centres undefined),i
CC/C=C(/C)C(=O)NCC(c1ccsc1)N(C)C (centres undefined),i
CN(C(=O)c1ccc2nc(-c3ccc(F)cc3)cn2c1)C1CCOCC1,22µM*
Cc1cccc(C(=O)NC(C)C(=O)OC(C)C(N)=O)c1 (centres undefined),i
CNC12CC3CC(CC(S)(C3)C1)C2,i
O=C(c1ccc(Cl)cc1)N1CC2(CCN(Cc3cccnc3)C2)Cc2ccccc21 (centres undefined),i
CCCc1cc(=O)[nH]c(SCc2nc(-c3ccc(C)c(F)c3)no2)n1,i
O=c1cc(N2CCOCC2)oc2c(NC3CCOCC3)nccc12,35µM*
O=C(O)C1=NOC2CN(Cc3ccc(F)c(F)c3F)CC12 (centres undefined),i
COc1ccc2[nH]c3c(c2c1)CCN(C)C31CCN(C(=O)c2cccc(C)c2)CC1,i
CSc1ccccc1C(=O)N1CCOC(Cc2cccc(F)c2)C1 (centres undefined),i
CC(=O)N1CCC(NC(=O)Cc2nc(-c3ccccc3)oc2C)CC1,i
CCc1cc(N2CCC(NCCc3cccc(Cl)c3)CC2)nc(C)n1,i
SMILES,KDM5B inhibitor
Cc1nc2c(-c3ccccc3)c(C)nn2c(C)c1CCC(=O)NCc1ccc(Cl)cc1,i
Cc1ccc2nc(C3CCN(CC(C)C)CC3)[nH]c(=O)c2c1,i
NC(=O)c1ccccc1OCC(=O)Nc1ccc(S(=O)(=O)N2CCCCC2)cc1,i
O=C(NCc1ccc(F)cc1)C1CCCN(C(=O)c2cccc(C(F)(F)F)c2)C1 (centres undefined),i
Cc1cn2nc(C(=O)NCc3ccc(Br)cc3)cc2c(N2CCCC2)n1,28µM*
Cc1cc(Cl)ccc1S(=O)(=O)N1C[C@@H](C(N)=O)[C@H](C2CCN(C)CC2)C1,i
COC1C(C2COC3(CCCCC3)O2)OC2OC3(CCCCC3)OC21 (centres undefined),i
O=C(O)c1ccc(CN2C[C@@H]3OCC(=O)N(Cc4cccnc4)[C@@H]3C2)cc1,i
COc1ccc(CN2Cc3[nH]cnc3C[C@H]2C(=O)N(C)Cc2ccccc2)c2ccccc12,i
CN(CC(=O)Nc1ccc(F)c(Cl)c1)Cc1nc2ccccc2c(=O)[nH]1,i
COC(=O)CNC(=O)c1cc(-c2ccc(Cl)cc2Cl)nc2c1cnn2C,79µM*
CC(C)CCN1CCOc2cc(C(=O)NCc3ccccc3)ccc2C1,i
Cc1c(-c2ccccc2)nc2ccc(Br)cc2c1C(=O)O,i
CNC(=O)c1cc(-c2ccc(Br)cc2)nc2ccccc12,i
COc1ccc(S(=O)(=O)N2CC(F)(F)C[C@H]2c2nc(C)no2)cc1,i
O=C(NC1CCCC1)c1ccc(-c2ccc(N3CCCCC3)nc2)cc1,11µM*
O=C(NCC1(c2ccccc2F)CCCC1)C1CCN(C(=O)C2CC2)CC1,i
OC1CC(c2cc(N3CCC(c4nnc5ccccn45)CC3)ncn2)C1 (centres undefined),i
O=C(Nc1cc2c(cc1C(O)c1ccc(Br)cc1)OCCO2)c1ccc(F)cc1 (centres undefined),i
NS(=O)(=O)c1ccc(N/N=C/c2cccc(O)c2)c([N+](=O)[O-])c1,i
Cc1ccc(S(=O)(=O)NC[C@H]2OC[C@@H](NC3CCOCC3)[C@@H]2O)cc1,i
COCCn1c(SCc2nc(-c3ccc(C)cc3)no2)nc2ccsc2c1=O,i
CCn1c(CCCOc2ccc(Cl)cc2C)nnc1SCc1ccc(Cl)cc1,i
COc1cc(CN2CCCCCC2c2ccccc2Cl)ccc1OCC(N)=O (centres undefined),i
O=C(COC(=O)c1c2c(nc3ccccc13)CCCC2)c1ccc(Oc2ccc(Cl)cc2[N+](=O)[O-])cc1,i
SMILES,KDM5B inhibitor
c1ccc(-c2cc3c(cn2)NCCN(Cc2ccccn2)C3)cc1,35µM*
C=CCNC(=O)C[C@@H]1CCN(C(=O)Nc2cccc(C(F)(F)F)c2)C[C@@H]1CC,i
Cc1ccc2c(C(=O)N3CCOCC3)cc(NC(=O)C(C)C)cc2n1,22µM*
COc1cc(C)ccc1OCc1cc(C(=O)NCc2n[nH]c3c2CCC3)no1,i
C[S+](=O)([O-])c1ccc(-c2cc3c(ccn3Cc3ccncc3)c(N3CCOCC3)n2)cc1,25µM*
O=C(NCc1nnc2cc(-c3nc(C4CC4)no3)ccn12)c1ccccc1F,8.9µM*
COc1ccc(-c2ccnc(N[C@H]3CO[C@H]4[C@@H]3OC[C@@H]4NC(=O)c3ccc4c(c3)OCO4)n2)cc1,i
CCc1ccc(NC(=O)c2cnn3c2NC(C(=O)O)=CC3c2cc(OC)ccc2OC)cc1 (centres undefined),i
Cn1cnc2c1c(=O)n(CCCSCc1cccc3ccccc13)c(=O)n2C,i
Cc1ccccc1SC1CCN(c2cc(C3CC(O)C3)ncn2)CC1 (centres undefined),i
CC1(C)Cc2c(C#N)c(Nc3ccccc3)n3c(SCC(=O)N4CCCCC4)nnc3c2CO1,i
COCCOc1ccc(C(=O)/C=C/c2cc(OC)c(O)c(OC)c2)cc1,i
COCc1noc(CCNc2cc(C)nc(-c3ccccc3O)n2)n1,22µM*
Cc1ccc2cc(CN(CC(C)C)S(=O)(=O)c3ccc(Cl)cc3)c(=O)[nH]c2c1,i
CCOc1cccc(C(=O)Nc2scc(-c3ccccc3Cl)c2C(=O)OC)c1,i
COc1cc2c(cc1OC)CN(C(=O)CCOc1ccccc1)CC2,i
Cc1nc(C(C)C)sc1C(=O)NCc1ccccc1,i
Cc1noc2c(-c3ccncc3)cc(-c3cccs3)nc12,5.6µM*
CC(Cc1cccs1)N(Cc1ccccc1)C(=O)c1cccc(S(=O)(=O)N(C)C)c1 (centres undefined),i
COc1cc(F)ccc1-c1cn(C)c(=O)n2cc(CN3CCNC(=O)C3)nc12,i
COCCCn1c(C)cc(C(=O)N2CCCC(c3[nH]ccc3C(N)=O)C2)c1C (centres undefined),18µM*
COc1cc(C#N)ccc1OC(C)C(=O)Nc1ccc(C)cc1C (centres undefined),i
Cc1cc(N2CCN(S(=O)(=O)c3ccc(Cl)c(C(F)(F)F)c3)CC2)nc(C(C)C)n1,i
CC(C)OC(=O)N1CCC(COc2cnc3c(ccn3CC(N)=O)c2)CC1,40µM*
CNC(=O)NC(=O)CN(C)Cc1ccc(C(C)C)cc1,i
CCCNc1nc2c(c(=O)n(C)c(=O)n2C)n1Cc1ccc(Br)cc1,i

# Screening data deposited in PubChem BioAssay by National Center for Advancing Translational Sciences (NCATS).
